# Data published in ChEMBL document CHEMBL4513216, “Probing the Open Global Health Chemical Diversity Library for Multistage-Active Starting Points for Next-Generation Antimalarials” (ACS Infect Dis, 2020).
# The campaign covered roughly 69,000 compounds. About 8,600 (12%) showed an effect of 50% or more. The full list was thinned out, with strong results kept by preference.
# System: Plasmodium berghei
# Assay: Screen against P. berghei liver stage (PbLuc), transformed with Luciferase, at 10uM
# Type: functional, HepG2
# Conditions: tested at 10 uM
row,SMILES,INHIBITION [%]
1,CC(C)(C)c1cc(CN2C[C@@H]3CC[C@H]2CN(Cc2ccccn2)C3)n[nH]1,-2.73
2,CCN1CCN(C(=O)c2ccc3c(c2)OCC(=O)N3)[C@H]2CS(=O)(=O)C[C@H]21,58.2
3,COCCN(C/C=C/c1ccccc1)Cc1ccccn1,27.8
4,CCOC(=O)N1CCN(C(=O)c2sc(-c3ccccc3F)nc2C)CC1,39.9
5,O=C(O)C1(Cc2cccc(-c3cccs3)c2)CCCNC1 (configuration not stated),29.05
6,Cc1cccc(CN2CCC(n3cc(CCO)nn3)CC2)c1C,53.3
7,Cc1cccc(N2CCc3ncnc(C4CC4)c3CC2)n1,-11.6
8,NC(=O)c1cc(C2CCCN(C(=O)CCc3cccs3)C2)n[nH]1 (configuration not stated),17.5
9,CN(Cc1noc(C2CC2)n1)C1CCN(CCn2cccn2)C1 (configuration not stated),-45.6
10,Cc1cccc(Nc2cc(C)nc(C3CCCCN3CC(N)=O)n2)n1 (configuration not stated),18.9
11,CC(=O)N1CCN([C@@H]2CC[C@@H](N(C)C(=O)C3CCCCC3)[C@H]2O)CC1,39.7
12,CS(=O)(=O)N1CCN(c2cnnc(N3CCCC3)c2)CC1,-11.4
13,O=S(=O)(CCCNCCn1cccn1)c1ccccc1,-42.8
14,Cc1cnn(CC2CCCN2Cc2nnc(-c3ccccc3)o2)c1 (configuration not stated),40.9
15,COCCN1CCC(NC(=O)C(C)C)CC1,-34.4
16,CCN1CCC2(CC1)OCCN2C(=O)c1ccc(OC)c(Cl)c1,45
17,COc1ccc(NC(=O)NCc2cccc(N(C)C)n2)c(Cl)c1,7.49
18,Cc1cnn(CC2CCN(CC(O)COc3ccc(F)cc3)CC2)c1 (configuration not stated),56.1
19,O=C(c1ccncc1F)N1CC[C@@H]2OC(COCC3CC3)CC[C@@H]21 (some centres not stated),14.5
20,Cc1ccc(C(=O)N2CC[C@H]3[C@@H]2CCC(=O)N3c2ccccc2)cn1,16.8
21,COCCNC(=O)C1CCCN(c2ccc3nncn3n2)C1 (configuration not stated),-21.9
22,CCS(=O)(=O)N1CCc2ccc(NC(=O)Nc3ccccc3C)cc21,34.5

row,SMILES,INHIBITION [%]
1,CCS(=O)(=O)NC(CCSC)C(=O)Nc1cc(F)ccc1C (configuration not stated),67.1
2,O=C(NCc1ccco1)[C@@]12CCO[C@@H]1CCN(CC1CCOCC1)C2,11.4
3,COCCC(=O)N1CCN(CC2CC2)c2ccccc21,14.9
4,N#CC1CCCN(C(=O)Cn2ncc(N3CCCC3)cc2=O)C1 (configuration not stated),44.9
5,CC(C)CCN1CCc2c(C(=O)N(C)Cc3ccccn3)nn(C)c2C1,48.2
6,COc1cccc(OC)c1CC(=O)NC(C#N)c1ccsc1 (configuration not stated),0.0944
7,O=C1CO[C@@H]2CN(Cc3cccs3)C[C@H]2N1Cc1ccncc1,14.2
8,Cc1cnc(CC2COCCN(C(=O)CN3CCCCC3)C2)cn1 (configuration not stated),30.4
9,Cc1ccc(CN(CCCn2ccnc2)Cc2[nH]cnc2C)s1,9.93
10,Cc1cccc(CN2CCC(c3csc4nccn34)CC2)n1,15.55
11,O=C(Cn1cc(I)cn1)Nc1cccnc1,4.74
12,CN(C)c1cc(C2CCCN(C(=O)c3noc4c3CCCC4)C2)ccn1 (configuration not stated),65.7
13,COC(=O)c1ccc(CNCc2ccn(C)n2)cc1,56
14,Cc1csc([C@H]2C[C@H]3CN(Cc4cc(C)on4)CC[C@@H]3O2)n1,46.6
15,C[C@@H]1CN(C2(C(=O)N3CCSCC3)Cc3ccccc3C2)C[C@H](C)O1,73.9
16,Cn1nccc1CCC(=O)N1CCCC(c2cnccn2)C1 (configuration not stated),25.6
17,CC1c2ncc(COCC3CCOCC3)n2CCN1Cc1cccnc1 (configuration not stated),12.1
18,O=C(c1c(F)cccc1F)N1CCOCC1,30.45
19,CCn1ncc2c1C(COC)N(C(=O)c1ccsc1)CC2 (configuration not stated),43.9
20,COCCn1ccc2c(NC(=O)c3n[nH]c4c3CCCC4)cccc21,14.8
21,O=C(COCC(F)(F)C(F)F)N1CCC2(CCCN(CCO)C2=O)C1 (configuration not stated),-8.97
22,CCOCCN1CCN(C=C2NN=C(c3occc3C)O2)CC1CC (configuration not stated),76.7

row,SMILES,INHIBITION [%]
1,CC(c1nc(C2CC2)no1)N1CCN(Cc2cccc(C#N)c2)CC1 (configuration not stated),60.5
2,Nc1nc2c(c(NCc3nccs3)n1)CCN(CC1CCCC1)CC2,76.6
3,Cn1cc(C2CCCN2C(=O)Cn2c(=O)oc3ccccc32)cn1 (configuration not stated),-19.1
4,Cc1ccc(CN2C[C@@H]3CN(c4ncc(F)cn4)C[C@@H]3C2)cc1,46.7
5,CCN(CC)CC1CCN(Cc2ncc(C(C)(C)C)o2)CC1,47.4
6,Cc1nnc(NC(=O)NCc2ccc(F)cc2)s1,-162
7,CCc1noc(C(C)N(C)CC(=O)Nc2ccc(Cl)c(C(F)(F)F)c2)n1 (configuration not stated),90.2
8,C=C(C)CN1CCCC(CNS(C)(=O)=O)C1 (configuration not stated),12
9,COc1cccc(CC(=O)N2CCCN(c3ccnc(C)c3)CC2)c1,-1.25
10,Cn1cnc2c1CCN(Cc1csc(-c3ccco3)n1)C2,5.8
11,Cc1ccc(NS(=O)(=O)c2cnn(Cc3ccccc3)c2)c(C(=O)O)c1,51.6
12,CC(=O)NCCNC(=O)c1sccc1Br,28.5
13,CN1CCCn2c(nc(CNC(=O)c3nccn3C)cc2=O)C1,13.7
14,Cc1ccc(C2(O)CCN(C(=O)c3cccc(S(C)(=O)=O)c3)CC2)nc1,-6.09
15,O=C(c1cccc(CNCC=Cc2ccccc2)c1)N1CCCC1,58.5
16,O=C(c1ccoc1)N1CCCn2cnc(COCC3CC3)c2C1,39.2
17,CCNC(=O)NC(=O)CN1CCC(c2c[nH]c3ccc(OC)cc23)CC1,62.6
18,Cc1ccc(C(=O)NC2CCCN(CC(N)=O)C2)c(=O)[nH]1 (configuration not stated),9.63
19,CC(C)Nc1ncc(-c2ccncc2)c([C@@H]2CCCO2)n1,11.8
20,COCCO[C@H]1CCN(C(=O)c2ccno2)[C@H]1Cc1ccncc1,18.3
21,Cc1ccc(C)c(NC(=O)Nc2c[nH]c(=O)[nH]c2=O)c1,29.2
22,CC(C)O[C@H]1CN(C(=O)CCN2CCCCO2)C[C@@H]1O,57.6

row,SMILES,INHIBITION [%]
1,N#Cc1ccc(N2CCC3(CCCN(c4ccccn4)C3)C2)nc1 (configuration not stated),12.1
2,Cc1cccc(C(=O)N2C[C@@H]3CCN(c4cccnc4)C[C@@H]3C2)c1,23.3
3,Cc1cc(C)c2c(c1)NC(=O)C2CC(=O)O (configuration not stated),27.6
4,COc1ccccc1C(=O)NCCCN1CCCC1C(=O)N(C)C (configuration not stated),-1.85
5,CCOCc1ccccc1NC(=O)NC1CCN(CC(F)(F)F)C1 (configuration not stated),38.3
6,Cc1cc2n(n1)CC(CNC1CCN(Cc3ccncc3)CC1)CN2 (configuration not stated),16.1
7,CCN1CCN(C(C)CNC(=O)Nc2cnn(CC)c2)CC1 (configuration not stated),44.1
8,CC(=O)N1CCN(C(=O)Nc2ccc(Cl)cc2)[C@H]2CS(=O)(=O)C[C@H]21,12.6
9,CC(C)N(CC(N)=O)Cc1csc(C(C)(C)C)n1,-7.31
10,Cc1nc[nH]c1-c1nccn1-c1cccc(CN2CCCC2)c1,53
11,COCCn1ccnc1-c1cc(CN2CCCCC2)cs1,8.51
12,Cc1cccc(CN2CCC3(CCCN(C(=O)NC4CC4)C3)C2=O)n1 (configuration not stated),0
13,COc1ccc(Br)c(NC(=O)NCc2ncnn2C)c1,13.8
14,Cc1cc(CNC(=O)CN2CCCC(Cn3cncn3)C2)ccc1F (configuration not stated),25.6
15,FC(F)(F)Cn1cc(NCc2cscn2)cn1,62
16,COc1ccc(OCCNC(=O)N2CCS(=O)(=O)CC2)cc1,-16.35
17,Cc1ccc(C(=O)N2CCCN(Cc3cccs3)CC2)c(=O)[nH]1,17.68
18,O=C(NCc1ccco1)[C@H]1CC[C@@H]2[C@@H](CCN2Cc2nccs2)O1,-30.1
19,Cc1noc(C2CCN(C(=O)C3CCCO3)CC2)n1 (configuration not stated),35.6
20,CCCNC(=O)c1cc2c(c3ccccc3n2C)n1C(=O)N(C)C,26.2
21,CCN1CC(C(=O)NCc2ccc3c(c2)nc(C)n3C)CCC1=O (configuration not stated),11.9
22,CCc1nc2n(n1)CC(NCc1nc(Cc3ccccc3)no1)CC2 (configuration not stated),19.6

row,SMILES,INHIBITION [%]
1,NC1(C(=O)NCCC2CN(Cc3ccco3)CCO2)CCCC1 (configuration not stated),20
2,CCN1CCCC(O)(c2nc(C)c(CCOc3ccccc3F)s2)CC1 (configuration not stated),7.52
3,O=C(Nc1ccccc1)[C@H]1C[C@H]2CN(S(=O)(=O)C3CC3)C[C@@H]1O2,30.3
4,O=C(Nc1cc(Cl)ccn1)c1nc(N2CCCC2)ncc1Cl,-35
5,CC(C)N(C)CC(=O)NCCc1nc(C(F)(F)F)cs1,-48.9
6,OC1(Cn2ccc3ncccc32)CCN(Cc2cc(F)cc(F)c2)CC1,54.4
7,Cc1cnc(C)c(N2CCN(Cc3ccc(-c4cc[nH]n4)o3)CC2)n1,-7.48
8,COc1cc(CNc2cnn(CC(F)F)c2)ccc1O,21.9
9,COCC(=O)N1CCCC2(CCN(c3ccsc3)C2=O)C1 (configuration not stated),37
10,COc1ccc(OC)c(CNCc2ccnc(N3CCCCC3)c2)c1,10.6
11,Cc1cc(C)c(S(=O)(=O)Nc2cccc3c2OCCO3)cc1C(=O)O,50
12,Cc1csc(C(Cc2ccsc2)NC(=O)Cn2cccnc2=O)n1 (configuration not stated),34
13,O=C(c1cscn1)N1CCC(Cc2cnc3[nH]ccc3c2)C1 (configuration not stated),-14.1
14,CSc1ccccc1C(=O)NCc1cc2n(n1)CCCN(CC(C)C)C2,38.2
15,CCc1noc(CN(C)Cc2ccc(N3CCCCC3)cc2)n1,61.8
16,Cc1ccc(NC2CCN(C(=O)CCc3ccsc3)CC2)nn1,-59.4
17,COCCOc1cccc(C(=O)N2CCCCC2c2nccs2)c1 (configuration not stated),-31.5
18,CC(NC1CCSCC1)c1ccccc1-n1cccn1 (configuration not stated),-4.12
19,CC(C)CCCNC(=O)Nc1ccc(Cl)c(C(N)=O)c1,-57.4
